From PubChem BioAssay AID2013 (Sanford-Burnham Center for Chemical Genomics, 2009)
In all, about 290,000 compounds went through this assay and about 370 (0.13%) were called active. For the sample, actives were picked, then their nearest neighbours and some compounds at random. Results with a measured potency or affinity are listed apart. Unmarked numbers belong to inactive results.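 How the source made its calls: active means spots per cell inhibited over 60%, with over 100 cells counted and total cytoplasm intensity under 500,000; inconclusive means wells with under 100 cells, flagged as likely toxic; inactive means the rest.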

biological target: G-protein coupled receptor 55 (Homo sapiens) (UniProt Q9Y2T6); experiment: inhibition of LPI-stimulated GPR55 beta-arrestin translocation – imaging, U2OS, beta-arrestin-GFP, LPI agonist, primary screen (AID 2013); details: LPI antagonism, at 10 µM, active compounds read high;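 further: U2OS cells stably carrying GPR55 and arrestin-GFP stimulated by 5 µM LPI near EC80; imaged beta-arrestin-GFP aggregate spots per cell after agonist stimulation; plate controls were LPI-stimulated DMSO wells for no effect and DMSO wells without LPI for full effect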
Sequence (Q9Y2T6 whole entry, looked up): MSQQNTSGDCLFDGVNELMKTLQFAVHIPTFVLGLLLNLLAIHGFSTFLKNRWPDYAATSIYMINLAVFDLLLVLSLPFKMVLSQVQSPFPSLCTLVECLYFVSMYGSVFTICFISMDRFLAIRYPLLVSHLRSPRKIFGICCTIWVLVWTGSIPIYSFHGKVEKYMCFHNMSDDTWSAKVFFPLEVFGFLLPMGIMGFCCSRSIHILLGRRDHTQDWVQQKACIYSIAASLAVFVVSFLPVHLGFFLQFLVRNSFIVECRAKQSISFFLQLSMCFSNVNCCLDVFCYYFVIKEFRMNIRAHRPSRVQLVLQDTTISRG

Compound | inhibition
c1ccc(Nc2nc(NCc3ccco3)c3ccccc3n2)cc1 | 73.7% (active)
N=c1c2c(ncn1Cc1ccco1)Oc1ccc3ccccc3c1C2c1ccccc1 (stereo not drawn) | 17.8%
COCCNc1c2c(nc3c(-c4ccccc4)c(C)nn13)CCC2 | -0.5%
CC(C(=O)Nc1ccc(S(=O)(=O)N2CCOCC2)cc1)N(c1ccccc1)S(C)(=O)=O (stereo not drawn) | 2.6%
COc1ccc(/C=c2\s/c(=C(/C#N)C(=O)NCc3ccco3)n(-c3ccccc3)c2=O)cc1 | 2.8%
CC(C)(C)OC(=O)N1CCC(c2c(C(=O)NC3CC3)cnn2-c2ccc(Cl)cc2)CC1 | 4.1%
CCc1nc(N2CCN(C(=O)c3ccco3)CC2)c2c3c(sc2n1)CCCC3 | 7.3%
COc1ccc(S(=O)(=O)N(CC(=O)NCc2ccncc2)c2cc(C)cc(C)c2)cc1OC | 14.3%
COc1ccc(C(=O)NC(C)Cc2cnccn2)cc1OC1CCN(C(C)C)CC1 (stereo not drawn) | 18.7%
CC1(c2ccccc2)CC(C)(C)N(C(=O)c2cc([N+](=O)[O-])cc([N+](=O)[O-])c2)c2ccccc21 (stereo not drawn) | 64.4% (active)
CC(C)(C)c1nn(-c2ccccc2)c2[nH]c(=O)c(CNc3ccc4c(c3)OCCO4)cc12 | 16.1%
CCOC(=O)c1[nH]c2ccc(Cl)cc2c1NC(=O)/C=C/c1ccc2c(c1)OCO2 | -10.3%
C/C=C(\C)C(=O)N1CC2(CC(c3cccc(NC(=O)COc4ccc(Cl)cc4)c3)=NO2)C[C@@H]1C(N)=O (stereo partly drawn) | -0.1%
COC(=O)c1cc2c(C)c(C)c3ccccn3c-2c1C(=O)OC | 12.8%
CCN(CC)CCNC(=S)N1CCn2c(nc3ccccc32)C1 | 3.9%
CC(C)CCNC(=O)CN(Cc1ccc(F)cc1)C(=O)CCC(=O)Nc1ccccn1 | 4.6%
CCCN1Cc2cccc(C(=O)N3CCN(c4ccc(F)cc4)CC3)c2C1=O | 2.2%
CCN1C(=NCCc2cccnc2)N[C@@H](c2ccccc2)C(C(=O)OC)=C1C | -18.1%
CC(C)N(C=O)C1(C(=O)NC2CCCCC2)CCCCC1 | 5.3%
CN1C2CCC1/C(=C\c1ccccc1Cl)C(=O)/C2=C\c1ccccc1Cl | -4.7%

Compound | inhibition
CN(C)/C=N/c1[nH]ncc1C#N | -2%
CN(C)CCN(Cc1ccccc1)c1nccc(N(C)C)c1C#N | 7.4%
CC(C)NC(=S)NN(c1ccccc1)c1ccccc1 | 11.8%
COc1cc2c(cc1OC)-c1nc3ccccc3c(=O)n1C(C)(C)C2 | 4.8%
Cc1cccc2c1CC(C)(C)NC2=C(C#N)C#N | 5%
CCCCC1(CC(=O)OC)C(=O)N(c2ccccc2)N(c2ccccc2)C1=O | -3.2%
Cc1ccc(/C=C2/NC(=O)N(Cc3ccccc3F)C2=O)o1 | -7.6%
CCn1c(SCC(N)=O)nc2c1c(=O)n(C)c(=O)n2C | -11%
C=CCn1c(O)c(C2=c3ccccc3=NC2=O)sc1=Nc1ccc(O)cc1 | 5.2%
O=C1/C(=C/c2ccc([N+](=O)[O-])cc2)C=C(c2ccccc2)N1c1ccccc1 | 25.9%
N=c1c2c(-c3ccccc3)c(-c3ccccc3)n(Cc3ccco3)c2ncn1Cc1ccccc1 | 70.9% (active)
CC(=O)Nc1nc(-c2ccc(Cl)cc2)ns1 | 9.6%
CNC(=S)N(CCc1c(C)[nH]c2ccc(Cl)cc12)Cc1cccs1 | 79.7% (active)
COC(=O)C1=C(C)N(Cc2ccccc2)C(=NCCCCO)N[C@H]1c1ccccc1 | -6.4%
CCOC(=O)c1c(C)n(C)c2ccc(OC)c(NC(=O)CN3CCC(C(=O)OCC)CC3)c12 | -6.7%
COC(=O)C1=C(C)N(Cc2ccccc2)C(=NCc2cc(OC)c(OC)c(OC)c2)N[C@H]1c1cccc(F)c1 | 8.9%
CCCCNC(=O)N1c2ccccc2CC1C (stereo not drawn) | 7.4%
O=S1(=O)CCC(NC(=S)SCc2ccccc2Br)C1 (stereo not drawn) | 8.1%
CCCCCCCCOC(=O)CCc1c(C)[nH]c(=S)[nH]c1=O | -16.9%
CSCCNC(=O)c1ccc2nc(C3CCCCC3)oc2c1 | 4.5%

Compound | inhibition
N#Cc1c(N)nc2c(c1-c1ccccc1)CCC2 | -2.3%
CCOC(=O)c1c(-c2ccccc2)oc2ccc(O)c(CN3CCOCC3)c12 | 34.5%
c1coc(CN(Cc2cccs2)Cc2nnnn2C2CCCCC2)c1 | 25.9%
O=C1CC(NC(=O)c2ccc(Cl)cc2)C(=O)N1 (stereo not drawn) | 8%
Cc1cc(NC(=O)c2ccc([N+](=O)[O-])cc2)n(CCC#N)n1 | 4.7%
Cc1cccc(N(CC(=O)N2CCN(C)CC2)S(=O)(=O)c2ccccc2)c1 | 9.1%
O=C(O)CNS(=O)(=O)c1ccc2c(c1)C(=O)c1cc(S(=O)(=O)NCC(=O)O)ccc1-2 | -7.8%
COc1ccccc1N1CCN(CCCCOc2ccc(C)cc2C)CC1 | 18.9%
NS(=O)(=O)c1ccc(Oc2ccc(S(N)(=O)=O)cc2)cc1 | -4.4%
O=C(Nc1ccccc1Cl)c1cc[n+]([O-])cc1 | 10.9%
Cc1nc2ccc(S(=O)(=O)NC(C(=O)Nc3nccs3)C(C)C)cc2s1 (stereo not drawn) | 17.8%
COC(=O)c1sccc1NC(=S)N1CCCCC1 | -4.6%
Cc1[nH]c2ccccc2c1C(=O)C(=O)N1CCN(C)CC1 | 8.2%
CN(C)S(=O)(=O)c1ccc(N)c([N+](=O)[O-])c1 | 16.6%
CCn1nc([N+](=O)[O-])c2c(-c3nc4ccccc4o3)c(N)n(CCCOC)c2c1=O | 98.4% (active)
CCCNC(=O)c1nnsc1S(=O)(=O)c1ccc(Cl)cc1 | 31.8%
Cc1ccc(-c2nn(-c3ccccc3)c3[nH]c(=O)c(CNCc4ccccc4)cc23)cc1 | 11.1%
COc1ccc(Cn2ccnc2SCC(=O)Nc2nnc(C)s2)cc1 | -0.9%
